# CCHF vOTU inh-1: CCHFV vOTU protease inhibitors, primary screen, biochemical, Pep-AMC substrate, fluorescence | Crimean-Congo hemorrhagic fever virus L polyprotein viral ovarian tumor (vOTU) protease … | inhibition, % at 11.5 µM | hit rate 0.55% among 370,000 | AID 651958, 2012; further: 0% = vehicle wells with enzyme and 100% = no enzyme wells
# Y pestis TopoI: Yersinia pestis topoisomerase I inhibitors, primary screen, biochemical, cleavage product accumulation, plate reader, single point; AID 504884, 2011; DNA topoisomerase I (Yersinia pestis CO92); hit rate 0.064% among 360,000; activity, % at 10 µM; Y. pestis Topo-I cleavage product accumulation; in the data active means activity above about 50%, passing the limit was not always enough
# BH1578 lux ind: inducers of Vibrio cholerae quorum light production without autoinducers, primary screen, BH1578 luxS cqsA deficient, single point; V. cholerae BH1578 lux reporter, luminescence, 6 h; hit rate 0.16% among 350,000; activation, % at 18.7 µM; AID 588436, 2011; in the data active means activation mostly above about 9.7%, no sharp cut-off
# MazEF act: activators of E. coli MazEF toxin-antitoxin RNase, primary screen, biochemical, fluorescence, uHTS; Endoribonuclease toxin MazF (Escherichia coli (strain K12)), P0AE70; FAM/BHQ RNA-DNA oligo cleavage fluorescence, 5 h; activation, % at 20 µM; hit rate 0.32% among 350,000; AID 504720, 2011; in the data active means activation above about 50%
# Target sequence (P0AE70 whole entry, looked up): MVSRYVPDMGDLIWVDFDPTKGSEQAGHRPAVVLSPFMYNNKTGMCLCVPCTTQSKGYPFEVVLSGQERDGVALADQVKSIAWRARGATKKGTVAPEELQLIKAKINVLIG
# DUSP3 inh: VHR1 phosphatase inhibitors, primary screen, biochemical, absorbance, uHTS; hit rate 0.52% among 290,000; inhibition, % at 13.3 µM; recombinant VHR phosphatase, pNPP absorbance; in the data active means inhibition above about 50%
# Target sequence (P51452 whole entry, looked up): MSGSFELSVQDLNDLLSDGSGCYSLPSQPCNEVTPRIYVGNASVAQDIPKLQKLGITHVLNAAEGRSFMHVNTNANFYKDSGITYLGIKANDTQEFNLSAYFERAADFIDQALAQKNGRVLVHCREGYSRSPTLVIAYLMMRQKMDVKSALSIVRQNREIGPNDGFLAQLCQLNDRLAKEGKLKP
# PrPC surface inh: inhibitors of human cell surface prion protein PrPC, primary screen, cell-based, TR-FRET. TR-FRET read-out. hit rate 0.43% among 370,000. inhibition, % at 13.8 µM. Major prion protein (Homo sapiens), P04156; in the data active means inhibition above about 24%; further: 0% = median of the test wells and 100% = reference compound wells
# CCHF vOTU inh-2: CCHFV vOTU protease inhibitors, confirmation, biochemical, Pep-AMC substrate, fluorescence; Recombinant CCHFV vOTU; hit rate 17% among 1,900; inhibition, % at 11.5 µM; AID 686976, 2013; shares compounds with CCHF vOTU inh-1
# Active calls of the source: *; i = inactive; / = not tested or not shown. Rows were chosen to be rich in hits. Some 1.8% of all compounds tested hit in one or more screens of this group. Unless noted, no stated cut-off is given here; in the data, active means inhibition above about 30%; inactive means the rest.
SMILES,CCHF vOTU inh-1,Y pestis TopoI,BH1578 lux ind,MazEF act,DUSP3 inh,PrPC surface inh,CCHF vOTU inh-2
CCOc1cc(C=NN2CCCCCC2)ccc1O,1,1,-8,4,/,-1,/
CC(C)(C)c1ccc(C(=O)c2cn[nH]c2-c2ccccc2O)cc1,-1,-6,-1,-3,-2,1,/
CN(C(=S)Nc1cccnc1)c1ccc(O)cc1,49*,-2,5,2,7,-12,-15
CCn1nnnc1SCC(=O)N1N=C(c2cccs2)CC1c1cccs1 (centres undefined),30*,14,-1,-1,/,-8,-14
S=c1[nH]nc(-c2ccccc2)o1,5,3,i,-4,3,8,/
CCOC(=O)C(O)(c1ccc(N(CC)C(=O)OC)cc1)C(F)(F)F (centres undefined),-2,-3,0,3,0,-5,/
CC1CCC(NC(=O)C(NS(=O)(=O)c2cccc3nsnc23)C(C)C)CC1 (centres undefined),31*,-5,i,3,11,-32,-11
CSc1ccccc1NC(=O)CN(C)C(=O)COc1cccc2cccnc12,33*,9,0,0,/,-4,-9
CCCCCn1c(NC(=O)c2ccco2)c(S(=O)(=O)c2ccc(C)cc2)c2nc3ccccc3nc21,71*,5,-5,12,17,-1,-63
O=C(N[C@H](C(=O)N1CCC[C@H]1C(=O)NC1CCCC1)C1CCCCC1)c1nccs1,-9,/,/,/,/,-8,/
CCOc1ccc(NC(=O)CCCOc2cc(=O)n(C)c3ccccc23)cc1,-14,-3,-1,0,3,-11,/
CCC1Nc2ncnc(N3CCN(c4ccccc4)CC3)c2N(Cc2ccc(C)cc2)C1=O (centres undefined),7,23,i,-11,/,1,/
CC1=C(CC(=O)c2ccccc2)C(=O)c2ccccc2C1=O,40*,6,-3,5,23,-11,34*
Cc1nc(C(F)(F)F)ccc1C(=O)N1CCC1(C)C(=O)NS(=O)(=O)c1c(C)noc1C (centres undefined),3,1,1,/,/,3,/
COc1cccc(-c2cnc3c(NC=O)cc(-c4cccc(C(=O)N(C)C)c4)cn23)c1,7,30,-1,/,/,4,/
COc1cc(C=C2C(=O)C=CC2=O)ccc1O,41*,/,/,/,/,0,-11
CC(=O)NC1=C(NC2CCS(=O)(=O)C2)C(=O)c2ccccc2C1=O (centres undefined),42*,-6,0,1,9,-51,2
Cc1ccc(C)c(NC(=O)[C@@H]2CCCN2S(=O)(=O)c2cccc3cccnc23)c1,/,/,/,/,/,10,/
O=C(CCc1ccccc1)Nc1ccncc1,50*,-5,i,4,-8,10,-16
CC(=O)Nc1ccc(N/C=C/C(=O)c2ccco2)cc1,0,-11,/,-1,-16,-5,/
Clc1cccc(Nc2nc(-c3ccncc3)cs2)c1,-11,-16,-2,-2,35,8,/
COc1ccccc1NC(=O)Cc1nc(=O)[nH]c(=O)[nH]1,20,0,i,5,/,10,/
CC1(c2cc([N+](=O)[O-])cc([N+](=O)[O-])c2)CC(C)(C)N(C(=O)c2ccccc2)c2ccccc21 (centres undefined),-1,-1,/,0,14,6,/
Nc1c(O)cccc1C(=O)O,30*,1,-1,-9,/,-15,1
S=C1NCC(c2ccccc2)S1 (centres undefined),-3,-3,i,-3,/,-4,/
SMILES,CCHF vOTU inh-1,Y pestis TopoI,BH1578 lux ind,MazEF act,DUSP3 inh,PrPC surface inh,CCHF vOTU inh-2
O=C(CCNS(=O)(=O)c1ccc(OC(F)(F)F)cc1)NCCc1c[nH]c2ccccc12,30*,2,-1,4,/,-5,-24
CC1CN(Cc2ccccc2)C(=S)N(c2ccccc2)C1=O (centres undefined),32*,5,i,9,/,0,-17
CC1=C(C(=O)N(C(C)C)C(C)C)CC(CC(=O)NCc2cccc3ccccc23)C(=O)N1Cc1ccc(C(C)(C)C)cc1 (centres undefined),33*,/,/,/,/,5,15
Cc1ccc(NC2=CC(=O)C(=O)c3ccccc32)cc1,93*,1,i,4,-1,-15,70*
COc1ccc(C(=O)NC(=S)Nc2cccc(S(=O)(=O)N3CCOCC3)c2)cc1,-6,4,0,7,10,10,/
CC(=O)c1cc(-c2ccc3[nH]ccc3c2)c(=O)n2c1CCC2,-2,/,/,/,/,3,/
COCCN1C=C2C(=O)C(C)(OC(=O)C3CCCC3)C(=O)C(c3ccccc3)=C2C=C1CCCC(=O)OC (centres undefined),34*,-7,0,-15,22,-12,39*
CSCCC(NS(=O)(=O)c1ccc2c(c1)oc(=O)n2C)C(=O)NCc1cccs1 (centres undefined),21,6,-2,5,33,-3,/
CCCCn1c(NC(=O)c2ccc(Br)o2)c(S(=O)(=O)c2ccccc2)c2nc3ccccc3nc21,60*,6,0,-3,-2,11,-29
CC(=O)Nc1ccc(-n2cnnn2)cc1,-4,-6,0,2,-18,-4,/
CCCCCCCCN1C(=O)[C@H](CC(=O)NCc2ccccc2)C[C@@]2(C(=O)OC)CCCCC=C12,40*,/,/,/,/,12,31*
CC(OC(=O)c1cccc(-n2cnnn2)c1)C(=O)Nc1ccc(F)cc1Cl (centres undefined),33*,1,0,-1,/,1,-12
OCCC1CN(C2CCN(c3ccccc3F)CC2)CCN1Cc1ccccc1 (centres undefined),-1,1,-2,-6,13,-3,/
C/C(=N/NC(=O)CSc1nnc(SCc2ccc(C)cc2)s1)c1cccc(O)c1,7,/,/,/,/,2,/
Cc1sc2nc(COC(=O)CNC(=O)c3ccc(F)cc3Cl)[nH]c(=O)c2c1C,1,/,/,/,/,7,/
CCN1CCN(C(=S)NCCOC)CC1,5,-8,0,-1,14,-4,/
Cc1ccc(C(=O)OCC(=O)Nc2cc(C(C)(C)C)nn2-c2ccccc2)c(O)c1,33*,10,-1,-2,/,4,-6
O=C(C#Cc1ccccc1)c1ccco1,5,-7,i,11,10,5,/

# Source: PubChem BioAssay (several laboratories)
